From PubChem BioAssay (NCI)
The panel holds about 79,000 compounds, 15% with a hit somewhere; the sample as a whole holds those more often. Values without a mark were called inactive. Active and inactive are the calls of the source. Rule as the data show it: active = growth inhibition above about 70%; inactive = the rest.

Tests used:
[1] = NCI Yeast Anticancer Drug Screen. Data for the rad50 strain (AID 155);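 also: 0% = growth of vehicle-only cultures of the same strain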; conditions: S. cerevisiae rad50 strain growth inhibition, stronger effect = higher value
Procedure, shortened: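 Yeast carrying a defined DNA repair defect were exposed to test compounds, and growth was compared with vehicle-treated controls to give percent inhibition.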

[2] = NCI Yeast Anticancer Drug Screen. Data for the mec2-1 strain (AID 157); conditions: S. cerevisiae mec2-1 strain, stronger effect = higher value
Procedure, shortened: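 mec2-1 yeast strain, carrying an alteration in DNA damage repair or cell cycle control, was exposed to compounds; growth inhibition was measured relative to vehicle-treated controls.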

[3] = NCI Yeast Anticancer Drug Screen. Data for the sgs1 mgt1 strain (AID 161);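 also: 0% = growth of cultures given vehicle only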; conditions: S. cerevisiae sgs1 mgt1 strain, stronger effect = higher value
Procedure, shortened: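 Percent growth inhibition was derived by comparing compound-exposed mutant yeast with vehicle-exposed cultures. The strain carries alterations in DNA damage repair.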

[4] = NCI Yeast Anticancer Drug Screen. Data for the cln2 rad14 strain (AID 165);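 also: 0% = growth equal to vehicle treated cultures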; conditions: S. cerevisiae cln2 rad14 strain, stronger effect = higher value
Procedure, shortened: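 Yeast carrying cln2 and rad14 alterations (cell cycle control and DNA damage repair) were exposed to compounds. Growth inhibition was measured against vehicle-treated controls.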

[5] = NCI Yeast Anticancer Drug Screen. Data for the bub3 strain (AID 167); conditions: S. cerevisiae bub3 mutant strain, stronger effect = higher value
Procedure, shortened: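 Compounds were applied to a genetically altered yeast strain carrying a cell-cycle control defect. Growth inhibition was scored against vehicle-treated controls.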

[6] = NCI Yeast Anticancer Drug Screen. Data for the mlh1 rad18 strain (AID 175); conditions: S. cerevisiae mlh1 rad18 strain growth inhibition, stronger effect = higher value
Procedure, shortened: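 Growth inhibition of the yeast strain was measured after compound exposure and expressed relative to vehicle-treated controls. The strain carries defined defects in DNA damage repair.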

[7] = at 5.0 µM (retest, dose inferred, filed as 0.5)
[8] = at 50.0 µM (retest, dose inferred, filed as 5.0)

SMILES	growth inhibition [1, 7]	growth inhibition [1, 8]	growth inhibition ([1]; at 50.0 µM)	growth inhibition [2, 7]	growth inhibition [2, 8]	growth inhibition ([2]; at 50.0 µM)	growth inhibition [3, 7]	growth inhibition [3, 8]	growth inhibition ([3]; at 50.0 µM)	growth inhibition [4, 7]	growth inhibition [4, 8]	growth inhibition ([4]; at 50.0 µM)	growth inhibition [5, 7]	growth inhibition [5, 8]	growth inhibition ([5]; at 50.0 µM)	growth inhibition [6, 7]	growth inhibition [6, 8]	growth inhibition ([6]; at 50.0 µM)
CCCCCCCCCCCCCCC(O)C[N+](C)(CCO)CCO (stereo not given)	29%	98% (active)	86.6% (active)	22%	99% (active)	87.7% (active)	32%	99% (active)	88.8% (active)	10%	98% (active)	88.3% (active)	28%	99% (active)	86% (active)	32%	98% (active)	88.9% (active)
O=C1C=C(c2ccccc2)S(=O)(=O)c2c(O)cccc21	88% (active)	100% (active)	99.6% (active)	76% (active)	100% (active)	99.6% (active)	80% (active)	100% (active)	99.5% (active)	46%	99% (active)	99% (active)	71% (active)	99% (active)	99.2% (active)	94% (active)	100% (active)	99.7% (active)
C[C@H](CCC1=NCCN1)[C@H]1CC[C@H]2[C@@H]3CC[C@@H]4C[C@H](O)CC[C@]4(C)[C@H]3C[C@H](O)[C@]12C	93% (active)	99% (active)	91.3% (active)	26%	76% (active)	93.1% (active)	39%	99% (active)	90.2% (active)	59%	99% (active)	87.8% (active)	-10%	99% (active)	91.4% (active)	32%	99% (active)	91% (active)
CCCCCCCCCC(=O)CC(=O)c1c(O)cccc1O	33%	83% (active)	86% (active)	20%	92% (active)	90.3% (active)	52%	96% (active)	90.5% (active)	22%	83% (active)	88.9% (active)	42%	94% (active)	87.3% (active)	40%	95% (active)	86.2% (active)
COc1ccc(/C(Cl)=C(\C=O)c2ccc(Cl)cc2)cc1	17%	17%	-4.05%	-10%	2%	7.7%	-17%	22%	27.8%	12%	26%	-8.85%	18%	54%	28.1%	-6%	27%	19.8%
Sc1c(Br)cc(Br)cc1Br.[Ag]	7%	99% (active)	31.6%	6%	100% (active)	30.9%	26%	99% (active)	72.4% (active)	6%	99% (active)	14.6%	-1%	100% (active)	30.7%	19%	99% (active)	59.5%
C=CCOC(=O)CC(O)C(=O)OCC=C (stereo not given)	-5%	7%	0.95%	4%	-2%	-12.7%	-1%	3%	-29.6%	1%	-9%	13.8%	0%	-8%	7.85%	-5%	13%	-2.45%
O=C1C(Cl)=C(Nc2cc(Cl)ccc2Cl)C(=O)c2ccccc21	45%	99% (active)	2.45%	63%	98% (active)	97.9% (active)	68%	100% (active)	98.7% (active)	20%	95% (active)	78.8% (active)	96% (active)	99% (active)	99.5% (active)	64%	98% (active)	99.5% (active)
O=C(CC(=O)Nc1cccc(Cl)c1)NNCC(=O)Nc1nnc(-c2ccccc2)s1	8%	98% (active)	8.5%	6%	99% (active)	8.05%	11%	99% (active)	0.65%	3%	98% (active)	51.1%	7%	99% (active)	-3.45%	3%	98% (active)	9.9%
CCNc1nc(C(F)(F)F)nc2nc[nH]c12	3%	-5%	6.15%	1%	4%	-5.75%	-22%	-5%	-20.1%	-5%	0%	92.7% (active)	-4%	-4%	3.4%	-3%	-9%	39.9%
